Bioassay records (PubChem)
NPC1 prom act = activates the NPC1 promoter; Huh7 NPC1 promoter luciferase reporter, 24 h; 320,000 tested, 2.4% active; Potency, µM (series often up to 9.22 µM), without a hit: top-dose activation, hits mostly activators; note: % of control where 0% means no effect; nearly all actives have a fitted effect of over 60% in size
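Readout is luciferase luminescence, reflecting NPC1 promoter activation in stably transfected Huh7 cells after 24 h compound exposure at 37 °C in reduced-serum medium with 10% FBS.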
Rab9 prom act = activators of Rab9 promoter; 320,000 tested, 2.8% active; Huh7 Rab9 promoter-luciferase reporter, luminescence, 24 h; Potency, µM (highest dose often 9.22 µM), for the others: at the highest dose activation, negative = inhibition, usual class: activators; note: % of control where 0% means no effect; nearly all actives have a fitted effect of over 60% in size
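Huh7 reporter line, Rab9 promoter upstream of luciferase. Compound exposure 24 h at 37 °C in reduced-serum medium with 10% FBS. Read-out: luminescence.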
ELG1 genotoxic = induces genotoxicity in HEK293T cells with luciferase-tagged ELG1; HEK293T ELG1-luciferase reporter, luminescence, 16 h; Potency, µM (highest dose often 46 µM), for inactives: top-dose activity change, positive = activation, usual class: activators; 330,000 tested, 1.3% active; AID 504466; note: % of control where 0% means no effect; nearly all actives have a fitted effect of over 60% in size
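HEK293T cells expressing luciferase-tagged ELG1 were exposed to compound or DMSO vehicle for 16 hr at 37 °C and 5% CO2. Luciferase activity was then measured with ONE-Glo after 30 min at room temperature.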
FLuc modulator = firefly luciferase modulation, counter-screen for miR-21 project | Potency, µM (series often up to 57.5 µM), inactives show top-dose activity change, negative = inhibition, most hits filed as inhibitors | 360,000 tested, 6.9% active | purified FLuc, Km substrates, luminescence inhibition | AID 588342 | P08659;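 note: plate controls were vehicle for no effect and reference inhibitor for full effect; nearly all actives have a fitted effect of over 55% in size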
Target sequence (P08659 whole entry, looked up): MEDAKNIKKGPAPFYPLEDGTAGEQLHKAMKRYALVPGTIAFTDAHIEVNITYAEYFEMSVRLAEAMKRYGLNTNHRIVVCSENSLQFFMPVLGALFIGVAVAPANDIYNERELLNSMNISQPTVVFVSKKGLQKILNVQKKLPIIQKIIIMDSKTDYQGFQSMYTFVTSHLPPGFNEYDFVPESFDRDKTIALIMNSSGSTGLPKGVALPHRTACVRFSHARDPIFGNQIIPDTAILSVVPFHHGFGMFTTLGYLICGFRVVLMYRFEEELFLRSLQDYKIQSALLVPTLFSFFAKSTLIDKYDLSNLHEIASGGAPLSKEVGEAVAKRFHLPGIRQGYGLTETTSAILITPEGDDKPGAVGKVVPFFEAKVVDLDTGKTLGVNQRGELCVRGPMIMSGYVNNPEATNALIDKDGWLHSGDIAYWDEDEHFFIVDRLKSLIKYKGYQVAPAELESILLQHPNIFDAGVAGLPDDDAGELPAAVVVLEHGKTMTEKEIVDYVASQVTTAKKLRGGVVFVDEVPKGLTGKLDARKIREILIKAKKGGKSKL
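Purified P. pyralis luciferase, 10 nM final, with Km-level 10 uM D-luciferin and 10 uM ATP in 50 mM Tris acetate pH 7.5, 10 mM Mg acetate, 0.01% Tween-20, 0.05% BSA; 6-point qHTS titration about 60 µM downward; luminescence read.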
p53 reactivation = re-activators of mutant p53; H1299 p53-A138V BP100-luciferase reporter, luminescence, 24 h; Potency, µM (titrated, usually from 92.2 µM), for inactives: top-dose activity change, positive = activation, actives largely listed as activators; 320,000 tested, 0.063% active; note: % of control where 0% means no effect; nearly all actives have a fitted effect of over 45% in size
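p53-null H1299 cells stably carrying temperature-sensitive p53-A138V and a BP100-luciferase reporter were pinned with compounds (4-point, 1:5 series) and held 24 hrs at 37 deg C. Luminescence was read 10 min after detection reagent.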
SMN2 splice up = SMN2 splice variant enhancement; HEK293 SMN2-luciferase splicing reporter, luminescence, 30-36 h; Potency, µM (series often up to 46.1 µM), without a hit: top-dose activity change, positive = activation, most hits filed as activators; 210,000 tested, 2.8% active; AID 1458; note: % of control where 0% means no effect; nearly all actives have a fitted effect of over 55% in size
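HEK293 cells carry an SMN2 […]–luciferase reporter in which exon 7 inclusion puts luciferase in frame. Cells were plated 10-12 h before compound addition, then incubated 30-36 h at 37C. ONE-Glo luminescence was read; sodium butyrate at 4.5 mM final served as control.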
An asterisk follows results filed as active; ? = inconclusive; . = not tested or not shown; [ ] = dose if it differs, or a comment. Rows were chosen to be rich in hits. Some 7.3% of all compounds tested hit in one or more screens of this group. Calls come from the whole dose curve; as a rule, active = well fitted curve in the direction sought with a large enough effect; inconclusive = small, poorly fitted or top-dose-only effect, or another doubt; inactive = no such curve, though single readings can be large; an effect the other way counts as inactive or inconclusive. Potency is the fitted concentration of half-maximal effect.

SMILES	NPC1 prom act	Rab9 prom act	ELG1 genotoxic	FLuc modulator	p53 reactivation	SMN2 splice up
Cc1c(Cl)cccc1NC(=O)c1ccc2nc(C(C)C)oc2c1	.	.	.	-1%	.	.
CCOc1ccc(NC(=O)CCNS(=O)(=O)c2ccc3c(c2)CCCC(=O)N3)cc1	.	.	.	-5%	.	.
Cc1cc(C)n(CCN(C)C(=O)CCc2nnc(CCC3CCCCC3)o2)n1	?	?	?	15µM*	14%	.
COc1ccc(/C(N)=N/OC(=O)Cc2ccc(C)cc2)cc1	14%	24%	16%	?	?	12%
c1ccc2c(c1)Cc1cc3ccccc3nc1-2	1.3µM*	0.4µM*	3.7µM*	0.95µM*	.	4µM*
Cc1ccc(NC(=O)c2sccc2C)nc1	0.89µM*	0.5µM*	2.9µM*	12µM*	9%	.
Cc1nn(C)c(C)c1S(=O)(=O)N1CCC(C(=O)Nc2ccc3c(c2)OCCO3)CC1	11%	20%	18µM*	15µM*	?	1%
Cc1ccc(-c2nn(-c3ccc(F)cc3)cc2C(=O)NCC2CCCO2)cc1 (configuration not stated)	-8%	10%	-9%	11µM*	7%	.
O=C(NCc1ccco1)c1ccc(-c2ccc(Cl)cc2)o1	18%	25%	3%	15µM*	3%	-10%
CCc1ccc(-c2cc(C(=O)N/N=C/c3ccccn3)[nH]n2)cc1	8%	12%	-5%	7.6µM*	11%	-33%
CCOC(=O)C1CCCN(CCC(=O)Nc2cccc(F)c2)C1 (configuration not stated)	-2%	0%	1%	1%	0%	-1%
CCC1=C(c2ccc(C)cc2)S(=O)(=O)N=C1N1CCC(C(=O)Nc2ccccc2C(=O)OC)CC1	.	.	.	0%	.	.
O=c1cc(-c2ccccc2)nc2nc(-c3ccco3)[nH]n12	15%	11%	?	3.4µM*	?	?
O=C(CCC1N=C2c3ccccc3N=C(SCC(=O)Nc3ccccc3F)N2C1=O)NCc1ccco1 (configuration not stated)	.	.	.	-3%	.	14%
COc1ccc(-c2nc3cccc(C)n3c2NCc2ccco2)cc1OC	6%	4%	-12%	9.5µM*	12%	21%
COC[C@H]1OC=C[C@@H](OC)[C@@H]1OC	.	.	.	.	.	5%
Cc1cc(C)c(C(=O)COC(=O)c2ccc([N+](=O)[O-])o2)cc1C	-4%	-5%	-3%	-1%	22%	-45%
COc1ccc(/C=C/C(=O)Nc2nonc2NC(C)=O)cc1	11%	24%	7%	24µM*	?	3%
COc1ccc2c(c1)Cc1cc(N=[N+]([O-])c3ccc4c(c3)Cc3cc(OC)ccc3-4)ccc1-2	.	.	.	.	.	2%[9.22 µM]
CC1CCN(S(=O)(=O)c2ccc3c(c2)CCC(=O)N3CC(=O)Nc2cccc(C#N)c2)CC1	8%	-5%	.	-2%	.	.
O=C(COc1ccc(Br)cc1)Nc1ccncc1	-3%	1%	0%	?	3%	8%
Cc1ccc(-n2nnc3c(SCC(=O)NCC4CCCO4)ncnc32)cc1 (configuration not stated)	8%	-1%	13%	5.4µM*	40%	-5%
CCOc1ccc(C(=O)c2cn(CC(=O)Nc3ccc(C)c(C)c3)c3ccc(OCC)cc3c2=O)cc1	.	.	.	-1%	.	4%
Cc1ccc(-c2csc(NC(=O)c3ccc(-c4ccccc4)cc3)n2)o1	17%	-8%	18µM*	4.3µM*	1%	-45%
CCn1c2ccccc2c2cc(NC(=O)c3cccc(OC)c3)ccc21	?	?	6%	17µM*	16%	?
COc1cc2c(cc1NC(=O)COCC(=O)O)oc1ccccc12	-5%	-3%	2%	17µM*	-1%	.
CC(=O)c1sc(NC(=O)c2ccc3c(c2)OCO3)nc1C	2.5µM*	3.5µM*	10µM*	4.8µM*	27%	.
COc1ccc(-c2cn3ccc4ccccc4c3n2)cc1	?	?	1.2µM*	0.95µM*	28µM*	3.2µM*
